# Results taken from the supplement of paper PMC10338343.
# ± gives the standard deviation.
# System: EfPiwi piRISC loaded with piRNA #1 (26 nt)
# Assay: pre-steady-state target cleavage rate (min^-1); auxiliary factor: 500 nM Ephydatia muelleri Gtsf1; guide: piRNA #1 5'p-UGAGGUAGUAGGUUGUAUAGUAUCCA; MIWI and MILI are mouse PIWI proteins and EfPiwi is from a freshwater sponge; tags in brackets are library labels; higher = faster piRNA-guided slicing of the target
# Description: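 Cleave-'n-Seq: a library of target RNAs (target site in constant flanks) at […] was incubated with 1 nM active freshwater sponge Ephydatia fluviatilis Piwi piRISC (synthetic 5'-monophosphorylated piRNA guide) with or without 500 nM EmGtsf1 at 33 °C for 1 min to 16 h. Uncleaved targets were sequenced and the pooled three trials fitted to a burst-and-steady-state model to give the pre-steady-state cleavage rate (min^-1). Sequence is the target site only. Fits with R² ≤ 0 are excluded.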
row,Sequence,pre-steady-state target cleavage rate
1,GGAGACCUAUCUAUACAUCCUAGUACCUCA,0.00398 ± 0.0038
2,GGAGACGAUACUCAUACAACCUACUACCUCA,0.0151 ± 0.0063
3,GGAGACCUAACUAUACAACCUACUACCGUCA,0.0162 ± 0.0091
4,GGAGACCUAACUAUACAACCUACUCCCUCA,0.00341 ± 0.0031
5,GGAGACCUAACUAUACAACCUACUUCCUCA,0.00336 ± 0.0029
6,GGAGACGAUACUAUACUACCUACUAGCUCA,0.00251 ± 0.0018
7,GGAGACCUAACUAUACAACCUACUACUUCA,0.00438 ± 0.0028
8,GGAGACCUUACGAUACAACCUACUACCUCA,0.0548 ± 0.021
9,GGAGUGCAUACUAUACUACCUACUACCUCA,0.00588 ± 0.0029
10,GGAGAGGAUACUAUACAUCCUACUACGUCA,0.00405 ± 0.0018
11,GGAGAGGAUACUAUACAACCUAGCUACCUCA,0.0038 ± 0.0017
12,GGAGACCUUACUAUACAACCUACUACCUUA,0.0898 ± 0.034
13,GGAGAGCAUACUAUACAACCUACUACGUCA,0.00351 ± 0.0025
14,GGAGACCAUACUAUAAAACCUACUACCUCA,0.00433 ± 0.0026
15,GGAGACCAUACUAUACAACCUACUCCCUCA,0.00669 ± 0.0039
16,GGAGUGGAUACAAUACAACCUACUAGCUCA,0.00216 ± 0.0014
17,GGAGAGGAUACUAUACAACCUCUACCUCA,0.00619 ± 0.0034
18,GGAGUGGAUACUAUACUACCUACUUCCUCA,0.00222 ± 0.0021
19,GGAGACCAUACUAUACAACCCACUACCUCA,0.0058 ± 0.0024
20,GGAGACGAUACUAUACUACGUACUACCUCA,0.00413 ± 0.0027

row,Sequence,pre-steady-state target cleavage rate
1,GGAGACCUUACUAUACAAACCUACUACCUCA,0.0103 ± 0.0047
2,GGAGACCUUACUAUACAACCAACUACCUCA,0.00528 ± 0.003
3,GGAGACCAUGACUAUACAACCUACUACCUCA,0.0764 ± 0.029
4,GGAGAGGAUACUAUAAAACCUACUACCUCA,0.00425 ± 0.0029
5,GGAGUGGAUACUAUUCAACCUACAACCUCA,0.00255 ± 0.0022
6,GGAGAGGAUACUAUACAACCUACUCACCUCA,0.00339 ± 0.0021
7,GGAGACGAUACUAUACAACACUACUACCUCA,0.00912 ± 0.0032
8,GGAGUGCAUACUAUACAACCUACUACGUCA,0.00318 ± 0.0018
9,GGAGUGGAUACUAUACAACCUAUCUACCUCA,0.00584 ± 0.0027
10,GGAGACCAUACUUUACUACCUACUACCUCA,0.00371 ± 0.0032
11,GGAGAGGAUACUAUACAACCUACAUACCUCA,0.00353 ± 0.0021
12,GGAGACGACUACUAUACAACCUACUACCUCA,0.01 ± 0.0046
13,GGAGACCUAUCUACUACAACCUACUACCUCA,0.00749 ± 0.0039
14,GGAGACCUAACUAUACAACCUACUACCUGA,0.00393 ± 0.002
15,GGAGACGAUACUAUACAACCUACUACCACA,0.00487 ± 0.0013
16,GGAGAGGAUACUAUACAACCUACAACCACA,0.00436 ± 0.0017
17,GGAGUGGAUACUAUACCAACCUACUACCUCA,0.0596 ± 0.021
18,GGAGACCAUACUAUACAACCUACUACCUA,0.0149 ± 0.0065
19,GGAGUGGAUACUAUACAUCCUACUUCCUCA,0.00326 ± 0.0017
20,GGAGAGGUUACUAUAGAACCUACUACCUCA,0.00277 ± 0.0023
